Screens: PubChem, National Center for Advancing Translational Sciences (NCATS)
Compounds with a hit are over-represented: about 8% of the library has one in this group of screens.
ELG1 DNA repair: blocks ELG1-dependent DNA repair in HEK293T cells; AID 504467; HEK293T ELG1-luciferase reporter, luminescence, 16 h; DNA damage induced by 5-fluorouridine; hit rate 2.3% among 330,000; Potency, µM (series often up to 46.1 µM), most hits filed as inhibitors; note: nearly all actives have a fitted effect of over 55% in size
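Luminescence from the luciferase reporter, measured 30 min after ONE-Glo reagent at room temperature, was the read-out. Beforehand, 2,000 cells per well were exposed for 16 hr at 37 °C to 5-fluorouridine together with compound or vehicle.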
RORgamma inh: inhibitors of mouse ROR gamma transcriptional activity; P51450; Drosophila S2 Gal4-RORgamma UAS-luciferase reporter, 20 h; Potency, µM (doses to about 53.6 µM), most hits filed as inhibitors; hit rate 5.4% among 310,000; AID 2551; note: nearly all actives have a fitted effect of over 60% in size
Target sequence (P51450 whole entry, looked up, the tested form may be a part): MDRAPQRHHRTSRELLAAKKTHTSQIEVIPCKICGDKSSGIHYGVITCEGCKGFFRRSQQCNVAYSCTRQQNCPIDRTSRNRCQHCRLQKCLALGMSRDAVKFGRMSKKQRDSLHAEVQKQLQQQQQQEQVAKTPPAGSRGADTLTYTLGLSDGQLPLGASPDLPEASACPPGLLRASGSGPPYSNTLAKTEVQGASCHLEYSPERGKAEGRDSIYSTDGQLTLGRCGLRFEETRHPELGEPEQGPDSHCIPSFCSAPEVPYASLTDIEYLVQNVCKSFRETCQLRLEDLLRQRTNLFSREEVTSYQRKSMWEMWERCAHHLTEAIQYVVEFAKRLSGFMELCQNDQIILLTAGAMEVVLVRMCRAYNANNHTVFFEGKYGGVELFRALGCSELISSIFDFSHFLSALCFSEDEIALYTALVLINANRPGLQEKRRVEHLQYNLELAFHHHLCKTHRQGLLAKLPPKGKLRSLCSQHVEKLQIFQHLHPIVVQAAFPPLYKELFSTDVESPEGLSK
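Drosophila Schneider cells stably carrying a metallothionein-driven Gal4 DBD–ROR gamma fusion and a UAS-Photinus luciferase reporter were exposed to compound for 1 hr, then induced with copper sulfate (700 uM final) for 20 hr at ambient temperature before luminescence reading.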
Coupling enz: coupling enzyme interference in Giardia aldolase counter-screen; coupling enzyme system counterscreen, AmpLite Red fluorescence; hit rate 0.67% among 290,000; activity change, negative = inhibition, % at 58.2 µM, hits read low; in the data active = activity change below about -30%
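Compounds tested against the coupling enzymes alone at 57.5 uM final; readout was AmpLite Red fluorescence (525/598 nm) after 20 min at RT.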
TSHR antagonist: blocks TSH signaling through the human TSH receptor | P16473 | TSHR-expressing cells, TSH-stimulated cAMP HTRF, 2 h; stronger effect = lower value | activity change, negative = inhibition, % at 11.5 µM | hit rate 0.2% among 330,000 | AID 504810;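 active = activity change below a set negative limit, meaning inhibition stronger than a set level, cut at about -70% in these data; inconclusive = activity change between two set negative limits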
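Inhibition of cAMP made by TSHR-expressing cells under TSH stimulation (4nM final, EC80; 2 h, 37 deg C) is quantified with a one-step lysis HTRF kit, anti-cAMP cryptate versus cAMP-d2.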
Gal4-VP16 FLuc: counter-screen for ROR gamma inhibitors: Gal4-VP16 reporter; AID 2546; hit rate 3.5% among 310,000; Drosophila S2 Gal4-VP16 UAS-luciferase, luminescence, 20 h; Potency, µM (highest dose often 53.6 µM), usual class: inhibitors;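 note: Gal4-VP16 expression switched on by copper sulfate through the metallothionein promoter; nearly all actives have a fitted effect of over 50% in size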
Large screens that a line does not name were inactive. Unless noted, calls come from the whole dose curve; as a rule, active = well fitted curve in the direction sought with a large enough effect; inconclusive = small, poorly fitted or top-dose-only effect, or another doubt; inactive = no such curve, though single readings can be large; an effect the other way counts as inactive or inconclusive.

CN(C)S(=O)(=O)N1CCC(Oc2ccc(C(=O)N3C[C@H]4CC[C@H]3C4)cc2)CC1	ELG1 DNA repair 13µM, Gal4-VP16 FLuc inconclusive (no result: Coupling enz)
Cc1nn(-c2ccccc2)c(N2CCCCC2)c1/C=N/NC(=O)c1ccncc1	ELG1 DNA repair inconclusive, RORgamma inh inconclusive
CCOC(=O)c1c(NC(=O)C(=O)N/N=C/c2ccccc2O)sc2c1CCCCC2	ELG1 DNA repair inconclusive, RORgamma inh 1µM, Gal4-VP16 FLuc 1.26µM
CCOc1ccc(CN(C)c2nc(-c3cccnc3)nc3ccccc23)cc1OC	ELG1 DNA repair 18.3µM
COc1ccccc1-c1nnc(NC(=O)CCS(=O)(=O)c2ccccc2)o1	RORgamma inh 10µM, Gal4-VP16 FLuc 10µM (no result: Coupling enz)
COc1cc([N+](=O)[O-])cc(/C=N/NC(=O)c2cccnc2)c1O	ELG1 DNA repair inconclusive
COc1cc(OC)c2cc(C(=O)N/N=C/c3cccc(OC)c3O)[nH]c2c1	ELG1 DNA repair inconclusive, RORgamma inh 2.2µM, Gal4-VP16 FLuc 4.5µM
O=C(NCc1ccccc1)c1cc(S(=O)(=O)N2CCC3(CC2)OCCO3)ccc1F	ELG1 DNA repair inconclusive, RORgamma inh inconclusive
COC(=O)[C@@]1(Cc2ccc(F)cc2)[C@H]2c3cc(C(=O)N4CCCC4)n(CCc4c[nH]c5ccccc45)c3C[C@H]2CN1C(=O)c1ccccc1	none (no result: ELG1 DNA repair, TSHR antagonist)
Cc1cc(C)cc(NC(=S)NCc2cccn2C)c1	RORgamma inh 2.8µM, Gal4-VP16 FLuc 10µM
CN(C)c1ccc(/C=C2\SC(=O)N(CCc3nnc(N)s3)C2=O)cc1	ELG1 DNA repair inconclusive, RORgamma inh 2.5µM, Gal4-VP16 FLuc 4.5µM
COc1ccc(OC)c(S(=O)(=O)NCCS(=O)(=O)N2CCN(c3ccccc3)CC2)c1	RORgamma inh inconclusive
O=C(CSc1nc(Nc2ccccc2)nc(N2CCOCC2)n1)Nc1ccc([N+](=O)[O-])cc1	ELG1 DNA repair inconclusive
COc1ccc(C(=O)NC(=S)NCc2ccco2)cc1Br	RORgamma inh 3.55µM, Gal4-VP16 FLuc 6.31µM (no result: Coupling enz)
Cc1ccc(CNCC(O)(c2ccccc2)c2ccccc2)cc1	RORgamma inh inconclusive
Cc1nn2c(Nc3ccc(F)cc3)c3c(nc2c1-c1ccccc1)CCC3	RORgamma inh 2.8µM, Gal4-VP16 FLuc inconclusive
C=CC[C@@H](CC(=O)N[C@H](CO)Cc1ccccc1)C(=O)NCCOC(=O)[C@@H](CC=C)CC(=O)OC(C)(C)C	none (no result: RORgamma inh, Coupling enz, Gal4-VP16 FLuc)
COC(=O)CC1C(C)(C)C(OC(C)=O)C2[C@H](OC(C)=O)[C@]34O[C@]2(O)[C@]1(C)C3CC[C@]1(C)C4=CC(=O)OC1c1ccoc1 (stereo partly drawn)	none (no result: ELG1 DNA repair, TSHR antagonist)
O=C1c2ccccc2CC[C@H]1CNCCc1ccc(O)cc1	RORgamma inh 14µM, Gal4-VP16 FLuc 11µM (no result: ELG1 DNA repair, TSHR antagonist)
COc1ccc(-c2cc3c(=O)n(CC(=O)Nc4cccc(Cl)c4)nc(C)n3n2)cc1	none
Cc1cc(N2CCOCC2)c2c(N)cc(C)c(C)c2n1	ELG1 DNA repair inconclusive
Nc1ncnc2c1[nH]c(=O)n2C1CC(O)C(CO)O1 (stereo not drawn)	none (no result: ELG1 DNA repair, TSHR antagonist)
O=C(CN1CCCC1c1cccs1)N1CCN(S(=O)(=O)c2ccccc2)CC1 (stereo not drawn)	none (no result: RORgamma inh, Coupling enz, Gal4-VP16 FLuc)
COc1ccccc1-c1cc(C(=O)NCCc2ccccc2)no1	ELG1 DNA repair inconclusive, Gal4-VP16 FLuc inconclusive
Cc1ccc2cccc(Oc3nnnn3-c3ccccc3)c2n1	RORgamma inh inconclusive
CC(C)=CCC/C(C)=C/C=C/C(C)=C/C=C/C(C)=C/C=C/C=C(C)/C=C/C=C(C)/C=C/C=C(\C)CCC=C(C)C	none (no result: ELG1 DNA repair, Coupling enz, TSHR antagonist)
O=S(=O)(Nc1cc(O)cc2cccnc12)c1ccc(Br)s1	RORgamma inh 7.9µM, Coupling enz -68, Gal4-VP16 FLuc 6.3µM (no result: ELG1 DNA repair, TSHR antagonist)
N#Cc1c(Cl)nsc1NC(=O)c1ccccc1	ELG1 DNA repair 2.91µM, RORgamma inh 8.91µM, Gal4-VP16 FLuc 3.98µM
Cc1cc(C(F)(F)F)nn1Cc1n[nH]c(=S)n1-c1ccc(F)cc1	RORgamma inh inconclusive
CC1(C)CC1C(=O)N/C(=C/CCCCSCC(N)C(=O)O)C(=O)O (stereo not drawn)	none (no result: ELG1 DNA repair, TSHR antagonist)
COc1ccccc1CCC(=O)N(C)CC(=O)Nc1ccc(F)cc1	none (no result: Coupling enz)
Oc1ccc(Br)cc1CNc1cccc2cccnc12	ELG1 DNA repair inconclusive
COc1ccc(S(=O)(=O)N2CCOCC2)cc1NC(=O)CSc1ccc(F)cc1	ELG1 DNA repair inconclusive (no result: RORgamma inh, Coupling enz, Gal4-VP16 FLuc)
CN(C)CC(=O)N1c2ccccc2CCc2ccc(NC(=O)c3ccc(N)cc3)cc21	ELG1 DNA repair inconclusive, RORgamma inh 7.94µM, Gal4-VP16 FLuc 7.08µM
